# Measurements: the supplement of paper PMC3842684
# Tests used:
# [1] = tested on: P. falciparum NF54-pfs16-GFP early (I-III) stage gametocytes; assay: relative % inhibition of viable gametocyte number; higher = more gametocytocidal; settings: stage: early (I-III) gametocyte, incubation 72 h
# Method in brief: (§1)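 Early-stage (I/IIa, day 2) or late-stage (day 8) NF54 pfs16-GFP gametocytes were isolated by magnet and plated in 384-well poly-D-lysine imaging plates at 10% parasitaemia and 0.1% haematocrit, with compound in duplicate at 5 or 0.5 µM. After 72 h at 37°C under 5% CO2 and 5% O2, MitoTracker Red was added overnight. Confocal imaging scored elongated GFP objects whose MitoTracker signal passed a cut-off as viable gametocytes. Relative inhibition was normalised against vehicle and positive-control wells on the same plate.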
# [2] = tested on: P. falciparum NF54-pfs16-GFP late (IV-V) stage gametocytes; assay: as above; settings: stage: late (IV-V) gametocyte, incubation 72 h
# Method in brief: as §1
SMILES,relative % inhibition ([1]; 0.5 µM) [%],relative % inhibition ([1]; 5 µM) [%],relative % inhibition ([2]; 0.5 µM) [%],relative % inhibition ([2]; 5 µM) [%]
O=C(Nc1ccccc1O)c1ccc(Oc2cccc(C(=O)Nc3ccccc3O)c2)cc1,20.5,50.6,14.1,8.35
O=C(Nc1ccc(-c2nc3cc4ccccc4cc3[nH]2)cc1)c1cccc(Br)c1,23.2,34.5,-2.59,7.93
CSC1=NC(=Nc2c(C)cccc2C)C2(CCC(C(C)(C)C)CC2)N1c1ccc(Cl)cc1 (stereo not given),24.7,4.25,93.4,103
COc1ccc2nc(N)nc(C)c2c1,15.7,24.8,10.6,-4.54
O=c1nc(C=Cc2ccc(Br)cc2)oc2ccccc12,10.7,-18.8,4.47,101
CCOc1cccc(C(=O)Nc2ccc(-c3nc4ccccc4[nH]3)cc2)c1,35.7,-17.2,4.79,17.9
CCOC(=O)c1cnc2c(CC)cccc2c1O,-5.02,0.0948,21.6,45.2
CC(NCc1ccccc1)c1cc(Cl)ccc1O (stereo not given),15.7,89.5,15.3,53.3
CCOc1cccc2sc(N(Cc3cccnc3)C(=O)C3CCCCC3)nc12,16.6,53.7,-9.86,11.9
Cc1ccc(C)c(-c2csc(Nc3ccc(C)c(C)c3)n2)c1,9.93,-13.3,15.6,41.4
Oc1ccccc1CN1CCC2(CCCN(Cc3ccccc3F)C2)C1 (stereo not given),32.5,93.8,34.9,61.2
O=C(O)C1Cc2c([nH]c3ccccc23)C(c2ccc(Cl)cc2Cl)N1 (stereo not given),-10.4,-20.9,6.2,1.16
CCCc1c(C)nc2ccccc2c1O,-8.06,15.7,56.5,72.3
O=C(Nc1cccc(-c2nc3ccccc3[nH]2)c1)c1cccc(NC(=O)c2ccco2)c1,12.9,20.8,-1.52,0.95
CCN(CC)CCNc1ccnc2cc(Cl)ccc12,-1.61,100,18.2,14.7
CNCCCNc1ccnc2cc(Cl)ccc12,106,106,26.6,39.1
COc1cccc(Cn2c(Oc3ccccc3)nc3c2c(=O)n(C)c(=O)n3C)c1,1.22,-14,6.35,9.52
CCOC(=O)C1CCN(C(=O)CN2C(=O)c3ccccc3C2c2c[nH]c3ccccc23)CC1 (stereo not given),7.45,98.3,28.9,63.3

SMILES,relative % inhibition ([1]; 0.5 µM) [%],relative % inhibition ([1]; 5 µM) [%],relative % inhibition ([2]; 0.5 µM) [%],relative % inhibition ([2]; 5 µM) [%]
Cc1ccccc1OCCSc1nc2ccc(NC(=O)c3ccccc3)cc2s1,24.2,20.2,2.82,12.9
CN(C)CCCNCc1ccc(-c2ccc(F)c(Cl)c2)o1,32.7,99.5,7.27,20.8
CCOc1ccc(-c2nc(NC(=O)c3cccc(S(C)(=O)=O)c3)sc2C)cc1,17.8,15.4,4.66,-3.57
COc1ccc(N2CCN(C(CNC(=O)C3CCCCC3)c3ccc4c(c3)OCO4)CC2)cc1 (stereo not given),22.8,8.98,35.1,50.7
CCCc1c(CC)c(=N)c2ccccc2n1C,25.1,19.6,7.6,-7.96
CCOC(=O)c1cnc2c(C)cc(C)cc2c1Nc1ccc(OC)c(OC)c1,2.37,7.56,-4.75,3.59
CCOc1ccc(CCNC(=O)c2cccs2)cc1OCC,-1.74,30.1,-6.65,16.1
N=c1n(CCN2CCCCC2)c2ccccc2n1CC(=O)c1ccc(Cl)c(Cl)c1,-10.5,76.8,55.4,96.9
Cc1cc(Nc2cccc(F)c2)nc(NCc2ccccc2)n1,28.5,72.2,24.1,34.6
Oc1ccccc1CN1CCN(C(c2ccccc2)c2ccccc2)CC1,13.3,98.5,28.3,78.5
CCOc1ccc(C=Cc2nc(=O)c3ccccc3o2)cc1,4.08,22.2,22.3,21.6
COc1ccc2nc(C)cc(Nc3ccc(Cl)cc3)c2c1,-10.1,13.9,7.89,11.7
COc1cccc(O)c1CN1CCC2(CCCN(Cc3ccc(F)cc3)C2)C1 (stereo not given),11.3,80.5,17.2,98.8
CCOc1ccc(Nc2ccnc3cc(Cl)ccc23)cc1,-5.49,-2.53,14.7,14.7
Cc1cccc(-n2ncc3c(=O)[nH]c(-n4nc(C)cc4NC(=O)c4cc5ccccc5o4)nc32)c1,-5.22,49,100,102
CCCn1c(=N)c(C(=O)NC2CCCCC2)cc2c(=O)n3cccc(C)c3nc21,13.4,24.4,-19.9,8.02
C=C(C)CCC(C)N1CCC(N2CCC(C(=O)NCCc3ccccc3)CC2)CC1 (stereo not given),-2.27,49.4,-12.5,-42.7
